The values below come from PubChem BioAssay (Tox21).

Inconclusive results are not listed. The source holds several records for some structures; these can differ, active in one and inactive in another. Activity calls are given as the source filed them. Unless noted, the call rests on the fitted dose curve.

The target in assay [1] is Gonadotropin-releasing hormone receptor (Homo sapiens) (UniProt P30968). Kind of assay: Human gonadotropin-releasing hormone receptor (GnRHR) small molecule agonists, calcium flux assay in GnRHR-HEK293 cells (AID 1920063). Further: nearly all actives have a fitted effect of over 35% in size. A digest of the protocol: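 Calcium-dye fluorescence, Ex/Em=480/540, recorded every 1 sec over 3 min after compound addition to GnRHR-HEK293 cells. Cells had been seeded 18 hours earlier and dye-loaded for 1 hour at 37 C. Fifteen concentrations, triplicates.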
Gonadotropin-releasing hormone receptor (Homo sapiens), sequence (P30968 whole entry, looked up): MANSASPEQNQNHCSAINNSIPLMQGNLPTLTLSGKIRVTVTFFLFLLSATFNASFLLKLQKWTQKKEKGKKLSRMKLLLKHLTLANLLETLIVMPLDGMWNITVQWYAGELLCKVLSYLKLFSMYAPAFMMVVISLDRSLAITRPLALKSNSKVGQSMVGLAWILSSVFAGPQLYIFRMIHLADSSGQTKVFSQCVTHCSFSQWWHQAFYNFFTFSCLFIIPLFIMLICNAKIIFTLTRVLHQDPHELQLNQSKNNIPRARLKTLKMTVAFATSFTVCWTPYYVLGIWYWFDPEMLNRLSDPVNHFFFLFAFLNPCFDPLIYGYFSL
(In general: Calcium flux is commonly read through the fluorescence of an indicator in the cells.)

Assay [2] concerns the target KiSS-1 receptor (Homo sapiens) (UniProt Q969F8). Kind of assay: Human kisspeptin (KISS1R) small molecule agonists, calcium flux assay in KISS1R-HEK293 cells (AID 1920064; active means well fitted activation curve with a large enough effect in the repeat runs). A digest of the protocol:
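Calcium flux read-out: kinetic fluorescence at Ex/Em=480/540, 1 s intervals over 3 min, after pin-tool compound addition to dye-loaded KISS1R-HEK293 cells. Fifteen concentrations, triplicates.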

A short description of assay [3]: G protein-coupled receptor (GPCR) small molecule agonists, calcium flux assay: HEK293 wild type cell line counter screen (AID 1920065). The gist of the method: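 Agonist mode; 18 h seeding at 37 C, 1 h dye load at 37 C; compounds pinned from DMSO, ATP as positive control; kinetic fluorescence 480/540 nm, 3 min, 1 s reads; 15 concentrations, triplicate.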
A short description of assay [4]: p53 small molecule agonists, cell-based qHTS assay with human liver microsomes (AID 1963577). The gist of the method: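 Cells carrying a p53-responsive bla reporter were rested 5 h (37 C, 5% CO2) before compound transfer. Human liver microsomes plus NADPH, 0.5 mg/mL final apiece, supplied metabolism during the 16 h 37 C exposure.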
On the technique in general: In qHTS, concentration-response curves come from the screen itself.

A short description of assay [5]: p53 small molecule agonists, cell-based qHTS assay with human liver microsomes: qHTS cell viability counter screen (AID 1963579). Further: nearly all actives have a fitted effect of over 45% in size. A digest of the protocol:
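Seed p53RE-bla cells at 4,000 per well; incubate 5 h at 37 C; add compound, human liver microsomes and NADPH; incubate 16 h at 37 C; add CellTiter-Glo; after 30 min at room temperature, read luminescence.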

A short description of assay [6]: p53 small molecule agonists, cell-based qHTS assay with rat liver microsomes: qHTS cell viability counter screen (AID 1963580). Further: nearly all actives have a fitted effect of over 45% in size. A digest of the protocol:
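Cytotoxicity counter screen: intracellular ATP read by CellTiter-Glo luminescence in the p53 reporter wells. HCT-116 p53RE-bla cells were treated for 16 h at 37 C alongside rat liver microsomes and NADPH, each 0.5 mg/mL final.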

The nature of assay [7]: p53 small molecule agonists, cell-based qHTS assay: qHTS cell viability counter screen (AID 1963581). Further: nearly all actives have a fitted effect of over 45% in size. A digest of the protocol:
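Cytotoxicity read-out: ATP-based luminescence (CellTiter-Glo, 30 min RT) measured in the same wells as the p53 reporter assay, HCT-116 p53RE-bla cells, 16 h compound exposure at 37 C.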

The nature of assay [8]: p53 small molecule agonists, cell-based qHTS assay (AID 1963582; active means well fitted activation curve with a large enough effect in the signal ratio in the repeat runs, not every such curve was filed as active; the % refers to the signal ratio). A digest of the protocol:
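Fluorescence intensity read-out of a beta-lactamase reporter under a p53 response element. Cells were exposed to DMSO-dissolved compounds for 16 h at 37 C, then developed with FRET substrate for 2 h at RT.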

For assay [9], the target named is 5-hydroxytryptamine receptor 2A (Homo sapiens) (UniProt P28223). Kind of assay: 5-hydroxytryptamine receptor 2A (HTR2A) small molecule antagonists, cell-based qHTS assay (AID 1963586). Further: nearly all actives have a fitted effect of over 45% in size. The gist of the method: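 CHO cells stably expressing human HTR2A were plated for 18 h at 37 C, then loaded with calcium dye for 1 h. Compounds were preincubated 5 min at room temperature before DOI (4 nM solution) was added. Kinetic fluorescence was read for 3 min.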
5-hydroxytryptamine receptor 2A (Homo sapiens), sequence (P28223 whole entry, looked up): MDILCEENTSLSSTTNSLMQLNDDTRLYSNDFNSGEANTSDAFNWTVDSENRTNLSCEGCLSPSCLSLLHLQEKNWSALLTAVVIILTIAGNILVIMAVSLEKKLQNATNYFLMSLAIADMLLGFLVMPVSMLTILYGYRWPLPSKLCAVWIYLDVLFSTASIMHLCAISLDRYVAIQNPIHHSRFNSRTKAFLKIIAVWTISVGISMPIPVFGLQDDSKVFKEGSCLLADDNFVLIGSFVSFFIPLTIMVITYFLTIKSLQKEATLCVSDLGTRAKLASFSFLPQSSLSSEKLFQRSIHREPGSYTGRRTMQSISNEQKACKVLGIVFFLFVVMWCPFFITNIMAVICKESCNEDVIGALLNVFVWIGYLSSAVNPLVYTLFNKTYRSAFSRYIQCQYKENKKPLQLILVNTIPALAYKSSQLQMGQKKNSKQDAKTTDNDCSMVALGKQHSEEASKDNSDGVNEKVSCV

Assay [10] shares this target. Kind of assay: 5-hydroxytryptamine receptor 2A (HTR2A) small molecule agonists, cell-based qHTS assay (AID 1963587). Further: nearly all actives have a fitted effect of over 30% in size. A digest of the protocol: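 Kinetic calcium-flux fluorescence (2 min, 1 sec intervals) after compound addition in agonist mode. HTR2A-CHO cells were cultured 18 h, then dye-loaded 1 h at 37 C.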
The target of assay [11] is Muscarinic acetylcholine receptor M1 (Homo sapiens) (UniProt P11229). The experiment in a line: Cholinergic receptor muscarinic 1 (CHRM1) small molecule agonists, cell-based qHTS assay (AID 1963589). Further: nearly all actives have a fitted effect of over 35% in size. Further: potency means the concentration at half of the fitted maximal effect. A digest of the protocol:
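Calcium flux read-out: kinetic fluorescence at 1 sec intervals after pin-tool compound addition to dye-loaded CHRM1-CHO cells (human M1). Agonist mode; 15 concentrations tested in triplicate independent runs.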

Assay [12] in a line: cAMP Responsive Elements (CRE) small molecule agonists, cell-based qHTS assay (AID 1963590). A digest of the protocol: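 Beta-lactamase reporter readout: LiveBLAzer B/G FRET substrate, 2 h at room temperature, added after 3 h compound treatment of CRE-bla HEK 293T cells at 37 C/5% CO2.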
The nature of assay [13]: cAMP Responsive Elements (CRE) small molecule antagonists, cell-based qHTS assay (AID 1963591; active means well fitted inhibition curve with a large enough effect in the signal ratio in the repeat runs, not every such curve was filed as active; the % refers to the signal ratio). A digest of the protocol: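 HEK293T CRE-bla; 18 h preincubation; compound pin-transfer; NKH477 0.25 uM final, 3 h, 37 C; LiveBLAzer FRET substrate 2 h RT.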
Assay [14] deals with Beta-2 adrenergic receptor (Homo sapiens) (UniProt P07550). The experiment in a line: Adrenergic beta2 receptor (ADRB2) small molecule antagonists, cell-based qHTS assay (AID 1963592). Further: series mostly up to about 92 µM; nearly all actives have a fitted effect of over 50% in size. The gist of the method: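 Assay format: CHO-ADRB2 cells, 18-20hr seeding at 37C/5% CO2, then compound plus 1nM isoproterenol agonist mix for 0.5hr RT. Homogeneous time-resolved fluorescence cAMP detection after 1hr, expressed as 665/615 nm ratio.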
Beta-2 adrenergic receptor (Homo sapiens), sequence (P07550 whole entry, looked up): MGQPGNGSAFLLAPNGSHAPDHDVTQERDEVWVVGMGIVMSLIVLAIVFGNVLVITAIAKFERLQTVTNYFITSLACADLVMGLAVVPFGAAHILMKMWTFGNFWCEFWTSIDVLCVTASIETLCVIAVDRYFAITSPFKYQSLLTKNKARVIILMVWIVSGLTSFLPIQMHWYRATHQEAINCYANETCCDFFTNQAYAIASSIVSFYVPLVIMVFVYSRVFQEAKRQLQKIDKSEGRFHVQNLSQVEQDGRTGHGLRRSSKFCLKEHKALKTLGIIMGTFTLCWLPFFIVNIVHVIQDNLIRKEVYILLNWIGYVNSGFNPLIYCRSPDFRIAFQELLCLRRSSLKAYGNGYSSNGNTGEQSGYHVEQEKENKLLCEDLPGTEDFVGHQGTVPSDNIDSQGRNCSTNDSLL

For assay [15] the target is unchanged. The experiment in a line: Adrenergic beta2 receptor (ADRB2) small molecule agonists, cell-based qHTS assay (AID 1963593).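 Further: CHO cells stably overexpressing human ADRB2.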 A digest of the protocol: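 CHO cells stably over-expressing ADRB2 were plated overnight at 37C, then dosed with compounds plus a stimulation mix containing 100uM IBMX and 25uM Ro-20-1724 for 0.5hr at room temperature. cAMP was measured by HTRF competition, 1hr.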

Assay [16] concerns the target D(2) dopamine receptor (Homo sapiens) (UniProt P14416). The experiment in a line: Dopamine D2 receptor (DRD2) small molecule agonists, cell-based qHTS assay (AID 1963594). Further: nearly all actives have a fitted effect of over 35% in size. A digest of the protocol: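 cAMP accumulation in DRD2-HEK293 cells measured by HTRF after 1 h detection; compounds added 10 min before NKH477 (200nM […]) forskolin-analogue stimulation, 30 min at room temperature, with Ro20-1724 present at 0.1 mM final.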

Assay [17] is described as follows: Nuclear factor erythroid 2-related factor 2/antioxidant responsive element (Nrf2/ARE) small molecule agonists: luciferase reporter gene qHTS assay in human keratinocytes (AID 1919969). Further: nearly all actives have a fitted effect of over 35% in size. On the technique in general: A reporter such as luciferase makes a cellular process visible.
Assay [18] has as its target Muscarinic acetylcholine receptor M1 (Homo sapiens) (UniProt P11229). Kind of assay: Cholinergic receptor muscarinic 1 (CHRM1) small molecule antagonists, cell-based qHTS assay (AID 1963588). Further: nearly all actives have a fitted effect of over 40% in size. The gist of the method:
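Compounds were tested at 15 concentrations in three independent runs. Dye-loaded CHRM1-CHO cells were exposed 5 min at room temperature before stimulation by acetylcholine added at 50nM. Intracellular calcium was read kinetically on FDSS for 3 min.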

The target in assay [19] is D(2) dopamine receptor (Homo sapiens) (UniProt P14416). The experiment in a line: Dopamine D2 receptor (DRD2) small molecule antagonists, cell-based qHTS assay (AID 1963595; active means well fitted inhibition curve with a large enough effect in the signal ratio in the repeat runs, with a control signal flat; the % refers to the signal ratio). A digest of the protocol: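 Human DRD2 antagonist qHTS measuring cAMP by HTRF. The cells are exposed to compound for 10 min, then to NKH477 (200 nM) and quinpirole (12 nM) for 30 min at RT, with Ro20-1724 (0.1 mM) present throughout.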
D(2) dopamine receptor (Homo sapiens), sequence (P14416 whole entry, looked up): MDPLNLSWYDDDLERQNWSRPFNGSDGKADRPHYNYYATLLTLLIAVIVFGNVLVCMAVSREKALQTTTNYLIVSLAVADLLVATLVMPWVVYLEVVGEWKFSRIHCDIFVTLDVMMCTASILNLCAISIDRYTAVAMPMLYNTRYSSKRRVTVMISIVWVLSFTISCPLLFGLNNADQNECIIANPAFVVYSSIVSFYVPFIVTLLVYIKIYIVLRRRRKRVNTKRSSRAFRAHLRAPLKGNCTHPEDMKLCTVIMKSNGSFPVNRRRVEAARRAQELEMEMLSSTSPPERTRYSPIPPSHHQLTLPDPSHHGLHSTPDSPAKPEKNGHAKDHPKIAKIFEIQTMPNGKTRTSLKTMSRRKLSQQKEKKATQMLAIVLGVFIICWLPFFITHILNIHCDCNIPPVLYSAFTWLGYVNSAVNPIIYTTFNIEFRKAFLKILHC

Assay [20] is described as follows: p53 small molecule agonists, cell-based qHTS assay with rat liver microsomes (AID 1963578). The gist of the method: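 Fluorescence from a beta-lactamase reporter under a p53 response element was measured after cells had been incubated 16 h at 37 C with test compound and rat liver microsomes plus NADPH (0.5 mg/mL final each).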

KiSS-1 receptor (Homo sapiens), sequence (Q969F8 whole entry, looked up): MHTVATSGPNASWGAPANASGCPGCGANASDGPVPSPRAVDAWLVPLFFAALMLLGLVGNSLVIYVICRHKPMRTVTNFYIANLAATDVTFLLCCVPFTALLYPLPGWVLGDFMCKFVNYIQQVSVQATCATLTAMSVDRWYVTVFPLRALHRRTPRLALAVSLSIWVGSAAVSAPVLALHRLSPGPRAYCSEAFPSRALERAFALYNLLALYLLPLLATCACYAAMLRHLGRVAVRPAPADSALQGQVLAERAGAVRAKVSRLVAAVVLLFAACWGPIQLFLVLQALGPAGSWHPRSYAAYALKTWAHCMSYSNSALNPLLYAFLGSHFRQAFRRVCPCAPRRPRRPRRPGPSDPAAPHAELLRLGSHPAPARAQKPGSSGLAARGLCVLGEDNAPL
Muscarinic acetylcholine receptor M1 (Homo sapiens), sequence (P11229 whole entry, looked up): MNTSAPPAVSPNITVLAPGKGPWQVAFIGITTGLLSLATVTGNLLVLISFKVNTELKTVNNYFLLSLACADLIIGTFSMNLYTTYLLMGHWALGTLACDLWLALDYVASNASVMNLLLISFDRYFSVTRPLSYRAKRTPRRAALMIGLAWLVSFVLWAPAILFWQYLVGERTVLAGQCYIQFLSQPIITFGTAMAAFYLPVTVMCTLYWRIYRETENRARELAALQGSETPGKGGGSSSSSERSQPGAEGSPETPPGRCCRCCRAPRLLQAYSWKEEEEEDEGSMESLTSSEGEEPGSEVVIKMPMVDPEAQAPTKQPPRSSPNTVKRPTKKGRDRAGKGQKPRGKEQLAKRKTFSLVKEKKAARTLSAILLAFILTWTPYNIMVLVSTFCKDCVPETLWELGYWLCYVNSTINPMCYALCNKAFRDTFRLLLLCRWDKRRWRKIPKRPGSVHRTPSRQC

`[Cl][Dy]([Cl])[Cl]`: the Potency entry in assay [1], in assay [2], in assay [3], in assay [4], in assay [5] and in assay [6] was “inactive” each time. Also, the Potency entry in assay [7], in [8], in assay [9], in assay [10], in assay [11] and in assay [12] was “inactive” throughout. For the same compound, the Potency entry in assay [13], in assay [14], in [15] and in assay [16] was “inactive” each time.
On to `CC(C)(O)C#CC(C)(C)O`, for which the Potency result in assay [17], in [1], in assay [3], in assay [4], in assay [5] and in [6] was “inactive” throughout. Besides, the Potency entry in assay [7], in assay [8], in assay [9], in assay [10], in assay [18] and in assay [11] was “inactive” in each case. For the same compound, the Potency entry in [12], in assay [13], in assay [14] and in assay [19] was “inactive” throughout.
With `NC(=O)Nc1ccc(Cl)cc1`, the Potency entry in assay [1], in assay [2], in assay [3], in assay [4], in [20] and in [5] was “inactive” each time. Moreover, the Potency result in [6], in assay [7], in [8], in [9], in [10] and in assay [18] was “inactive” in each case. In addition, the Potency result in assay [11], in assay [12], in assay [13], in [14], in assay [15] and in assay [16] was “inactive” throughout. Besides, the Potency entry in assay [19] is “inactive”.
For the compound `CCCSSCCC`, the Potency entry in [1], in [2], in assay [3], in assay [4], in [20] and in [5] was “inactive” in each case. The Potency entry in assay [6], in [8], in assay [9], in assay [10], in assay [18] and in assay [11] was “inactive” in each case. Besides, the Potency entry in assay [12], in assay [13], in [14], in assay [15], in assay [16] and in [19] was “inactive” each time.
Regarding `C/C=C/C(=O)O`, the Potency entry in assay [1], in assay [2], in assay [3], in assay [5], in assay [6] and in assay [7] was “inactive” in each case. Also, the Potency entry in assay [9], in assay [10], in assay [18], in assay [12], in assay [13] and in [14] was “inactive” in each case. In addition, the Potency result in assay [16] and in assay [19] was “inactive” each time. Further, the Potency in assay [11] is 93.3 nM (active) and inactive.
As to `NC(=O)c1ccccc1Cl`, the Potency result in assay [17], in assay [1], in [3], in assay [4], in assay [20] and in assay [6] was “inactive” throughout. In addition, the Potency result in assay [7], in assay [8], in assay [9], in [10], in [18] and in assay [11] was “inactive” each time. Besides, the Potency entry in assay [12], in assay [13], in assay [15], in assay [16] and in assay [19] was “inactive” throughout.
As to `CCN(CC)CCNC(=O)c1ccc(NC(C)=O)cc1`, the Potency entry in assay [17], in assay [2], in assay [4], in assay [20], in assay [5] and in [7] was “inactive” throughout. Also, the Potency result in [8], in assay [9], in assay [10], in assay [18], in [11] and in assay [12] was “inactive” in each case. The Potency result in [13], in assay [14], in assay [15] and in [16] was “inactive” in each case.
